# The list is not random: actives were taken first. Their share in the collection is about 18%.
# PLK1 PBD block – PLK1 (human) polo-box domain binding inhibition. AID 720504. Potency, µM, inactives show max response, negative = inhibition, hits mostly inhibitors. Plk1 PBD binding of FITC phosphopeptide, fluorescence polarization. 360,000 tested, 2.8% active. P53350; further: series mostly up to about 57 µM; nearly all actives have a fitted effect of over 65% in size
# Target sequence (P53350 whole entry, looked up, the tested form may be a part): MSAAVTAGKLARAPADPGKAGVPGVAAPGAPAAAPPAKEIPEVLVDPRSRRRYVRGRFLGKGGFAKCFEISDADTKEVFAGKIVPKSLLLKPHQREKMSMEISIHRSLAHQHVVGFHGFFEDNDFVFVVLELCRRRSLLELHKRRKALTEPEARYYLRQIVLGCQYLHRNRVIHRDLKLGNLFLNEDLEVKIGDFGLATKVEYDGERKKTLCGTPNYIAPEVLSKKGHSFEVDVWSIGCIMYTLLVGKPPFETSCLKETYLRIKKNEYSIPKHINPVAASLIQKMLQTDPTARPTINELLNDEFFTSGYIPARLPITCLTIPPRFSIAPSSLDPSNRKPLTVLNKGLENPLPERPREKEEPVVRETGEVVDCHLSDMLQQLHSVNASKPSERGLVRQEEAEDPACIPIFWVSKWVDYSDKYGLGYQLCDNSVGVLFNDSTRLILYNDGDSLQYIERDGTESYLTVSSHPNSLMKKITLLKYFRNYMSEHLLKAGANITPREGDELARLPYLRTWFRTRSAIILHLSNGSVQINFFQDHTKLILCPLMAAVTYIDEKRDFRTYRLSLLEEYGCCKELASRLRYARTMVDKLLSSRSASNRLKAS
# GCN5L2 inh – inhibitors of human GCN5L2 histone acetyltransferase; Q92830; GCN5L2 HAT assay, ThioGlo1 CoA-SH fluorescence; Potency, µM (top dose mostly 58.9 µM), for inactives: top-dose activity change, negative = inhibition, usual class: inhibitors; 390,000 tested, 0.21% active
#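 GCN5L2 (20nM final) in 50mM HEPES, 0.1mM EDTA pH 7.5, 0.01% Tween-20 was preincubated 15 min at room temperature with compound, then given ThioGlo1 (50uM), H3(1-25) peptide (75uM) and acetyl-CoA (70uM); CoA-thiol fluorescence (Ex340/Em540) was read at 0 and 20 min.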
# TDP1 inh – inhibitors of human tyrosyl-DNA phosphodiesterase TDP1; Q9NUW8; recombinant TDP1, AlphaScreen DNA substrate cleavage; Potency, µM (top dose mostly 130 µM), for the others: top-dose activity change, negative = inhibition, hits mostly inhibitors; 350,000 tested, 0.28% active; further: nearly all actives have a fitted effect of over 40% in size
#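 Compounds were preincubated with Tdp1 (1 nM final) for 15 min at room temperature before substrate (15 nM final) started a 5 min reaction; beads (10 ug/ml final) were then added for 10 min before AlphaScreen detection.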
# VDR inh – vitamin D3 receptor (human) inhibition | VDR-SRC2-3 peptide fluorescence polarization, 2 h | Potency, µM, without a hit: max response, negative = inhibition, usual class: inhibitors | 400,000 tested, 0.93% active
#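 VDR–SRC2-3 interaction, FP format. Cmpds 23 nl via pintool, brief spin, 2 h ambient incubation.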
# DT40 TDP1 CPT – DT40-hTDP1 cell growth loss with CPT | AID 686979 | Potency, µM (doses to about 46.2 µM), for inactives: at the top dose activity change, negative = growth inhibition, hits mostly inhibitors | 420,000 tested, 12% active | chicken DT40 Tdp1-/-;hTDP1 cells + 20 nM CPT, ATP luminescence, 48 h; further: nearly all actives have a fitted effect of over 55% in size
#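 Chicken DT40 Tdp1-/- cells complemented with human TDP1, 400 cells/well, exposed to compounds plus 20 nM camptothecin for at least 48 h at 37 C; viability read as ATP content by CellTiter-Glo luminescence.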
# DT40 TDP1 no CPT – qHTS for Inhibitors of human tyrosyl-DNA phosphodiesterase 1 (TDP1): qHTS in cells in absence of CPT; AID 686978, 2013; DT40 Tdp1-/- hTDP1 cells, no CPT, ATP luminescence, 48 h; Potency, µM (top dose mostly 46.2 µM), for inactives: at the highest dose activity change, negative = growth inhibition, hits mostly inhibitors; 420,000 tested, 15% active; further: nearly all actives have a fitted effect of over 55% in size
#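 Chicken DT40 Tdp1-/- cells complemented with human TDP1, screened without camptothecin (DMSO vehicle only), 400 cells/well. Compounds pin-transferred, cells incubated at 37 °C for at least 48 hr. Growth read as ATP-dependent luminescence (CellTiter-Glo, 30 min at RT).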
# * marks the source's active call; other numbers are inactive results; ? = inconclusive; / = no result given; [ ] = remark or other dose. The call rests on the fitted dose curve; in most records, active means well fitted curve in the direction sought with a large enough effect; inconclusive means small, poorly fitted or top-dose-only effect, or another doubt; inactive means no such curve, though single readings can be large; an effect the other way counts as inactive or inconclusive. On the % scale 0 is the no-effect control and ±100 the full control effect; potency means the concentration at half of the fitted maximal effect.
SMILES,PLK1 PBD block,GCN5L2 inh,TDP1 inh,VDR inh,DT40 TDP1 CPT,DT40 TDP1 no CPT
O=C(CSc1ncnc2scc(-c3ccc(F)cc3)c12)c1ccc2c(c1)OCCO2,-22%,-10%,-3%,-9%,21µM*,18µM*
Cc1ccc(Nc2nc(-c3ccc(O)c(O)c3)cs2)nc1,-12%,21%,7%,1%,1µM*,1.3µM*
COc1ccc(NC(=O)C2COc3ccccc3C2)cc1Cl (centres undefined),/,-4%,5%,7%,18µM*,16µM*
CCCNC(=O)c1nn2c(C(F)(F)F)cc(-c3ccccc3)nc2c1Br,-3%,-2%,/,1%,-22%,?
COC(=O)C1=C(C(=O)OC)[C@@H]2N(C)c3ccc(OC)cc3[C@@]23C[C@@H](C(=O)OC)N(C(=O)COCc2ccccc2)C3=N1,-7%,/,10%[12.3 µM],-15%,?,-7%
CN(CCO)c1ccc(-c2nn(C)c(=O)c3ccccc23)cc1[N+](=O)[O-],-7%,?,8%,-12%,?,8.2µM*
CN(C)C(=O)CCc1ccc2c3c([nH]c2c1)[C@]1(C)[C@@H](C(=O)N2CCOCC2)C[C@H](CC(=O)NCc2ccco2)C(=O)N1CC3,-3%,2%,1%[56.1 µM],-1%,-11%,-13%
COc1ccc(C(=O)Nc2ccc(N3CCCC3)cc2)cc1,?,-20%,0%,-7%,-13%,?
COc1cccc(CNc2nc(NCC3CC3)nc3ccsc23)c1,-3%,/,/,/,16µM*,2.1µM*
CC(C)(C)NC(=O)c1ccc2nsnc2c1,-8%,-1%,5%,-7%,4%,-1%
CCN(CC)S(=O)(=O)c1ccc(NC(=O)[C@H](CCSC)N2Cc3ccccc3C2=O)cc1,/,-7%,9%,2%,?,23µM*
NC1=NCC2c3ccccc3Cc3ccccc3N12 (centres undefined),/,1%,11%,9%,?,24µM*
COC(=O)c1ccccc1NC(=O)c1ccc(-c2nc(CSc3ccc(C)cc3)c(C)o2)cc1,/,-2%,3%,12%,-9%,0%
Cc1ccc(NS(=O)(=O)c2ccc(-c3cc(C)no3)cc2)c(C)c1,/,2%,6%,-2%,4.6µM*,5.8µM*
O=C(O)c1ccc(-c2nc3ccccc3s2)o1,-23%,-11%,/,-5%,7%,19%
O=C(NCc1cccc(Br)c1)c1cnn(-c2ccc(F)cc2)c1-n1cccc1,/,-4%,3%,4%,/,/
COc1nc(Nc2cccc(F)c2)nc(OC)n1,-5%,0%,/,-15%,-9%,-21%
Cc1ccc(C(=O)Cn2c(=N)n(N)c3ccccc32)cc1,-3%,1%,1%,-8%,?,?
Cc1ccc(C2CC(c3ccc(F)cc3)Nc3nc(N)nn32)cc1 (centres undefined),27µM*,-1%,5%,-19%,-27%,-4%
CN(C(=O)c1cccc(NC(=O)Cc2cccc(NC(=O)C3CCCN(C(=O)C4CCC4)C3)c2)c1)C1CCC1 (centres undefined),-12%,/,/,8%,?,23µM*
O=C(Nc1ccc(NC(=O)c2ccccc2F)cc1)c1cccs1,1%,-4%,-2%,-1%,-8%,?
O=C(CCC(=O)N1CCN(c2cccc(Cl)c2)CC1)N1CCN(c2ccccc2)CC1,-10%,-6%,5%,-18%,18µM*,8.2µM*
CN1C[C@@H]2[C@@H]3C(=O)N(C)C(=O)[C@@H]3[C@](C)(C1=O)N2C(=O)c1ccc(C(F)(F)F)cc1,-4%,/,/,6%,-5%,2%
CN(C)c1ccc(C=O)c(Oc2ccccc2)c1,2%,/,/,/,-5%,?
O=C(NCc1ccccn1)C(=O)N/N=C/c1ccccc1O,-10%,-22%,/,16%,?,23µM*
SMILES,PLK1 PBD block,GCN5L2 inh,TDP1 inh,VDR inh,DT40 TDP1 CPT,DT40 TDP1 no CPT
Cc1csc(CNc2ncnc3ccc(-c4ccc5c(ccn5C)c4)cc23)c1,/,-9%,/,/,/,/
COc1ccc(-c2oc(NC(=O)CSc3ncn[nH]3)c(C#N)c2-c2ccc(OC)cc2)cc1,-7%,-10%,12%,-8%,13µM*,?
Cc1cccc(C(=O)CC(=O)c2cc(Cl)ccc2O)c1,-25%,3%,8%,24%,3.3µM*,4.1µM*
COCCNC(=O)c1sc2ncn(CC(=O)Nc3ccc(C)c(Cl)c3)c(=O)c2c1C,-8%,-5%,0%,12%,?,13µM*
O=C(C[n+]1cccc(Br)c1)c1ccc(O)c(O)c1,/,/,/,/,1%,-19%
CCOC(=O)Cn1nc(-c2ccccc2)c(-c2ccccc2)nc1=O,-11%,-29%,/,-12%,-1%,-8%
CCCCCCn1c(=O)n2n(c1=O)C[C@]1(OC(=O)NC3CCCC3)CN(S(=O)(=O)c3ccc(C)cc3)C[C@]1(O)C2,5%,/,/,/,?,23µM*
CCOc1ccc(C(=O)Nc2ccc(S(=O)(=O)N3C[C@@H]4C[C@@H](C3)c3cccc(=O)n3C4)cc2)cc1,10%,1%,1%,6%,21µM*,12µM*
COc1ccc(C(C)=O)cc1Cn1c(C)c(C(=O)NCCC#N)sc1=O,-1%,/,/,/,3%,?
O=C(c1ccc(S(=O)(=O)N2CCCCCC2)cc1)N(c1ccccn1)C1CCCCC1,4%,-3%,3%,-4%,?,?
CCn1c(CSCc2ccc(C)cc2)nnc1SCC(=O)N1CCN(c2ccccc2)CC1,-13%,-2%,6%,14%,-52%,21µM*
CC(=O)N1CCN(C(=O)c2ccc(-c3ccccc3Cl)o2)CC1,-9%,-9%,1%,-26%,0%,-18%
O=C(N/N=C/c1cccnc1)c1ccc2c(c1)OCCO2,3%,-3%,-11%,24%,3%,10%
Cc1ccc(OCCOCCn2ccnc2)c(Br)c1,-5%,-5%,8%,1%,-26%,23µM*
O=C(NC1CCCCC1)C(C1CC1)n1c(=O)c(-c2cc3ccccc3[nH]2)nc2ccccc21 (centres undefined),-7%,/,/,/,?,?
CCOC(=O)c1sc2ccccc2c1S(=O)(=O)Nc1c(C)cccc1C,/,1%,7%,4%,?,?

# Source: PubChem BioAssay
